Screening results: PubChem BioAssay, National Center for Advancing Translational Sciences (NCATS)
Shiga toxin inh = blocks Shiga toxin action in Vero cells; hit rate 9.2% among 290,000; Vero cells, Shiga toxin protein synthesis inhibition reporter; inhibition, % at 38.7 µM; AID 2315; in the data active = inhibition mostly above about 28%, no sharp cut-off; inactive = mostly below about 43%; note: 0% is about no effect
Pf growth 48h = P. falciparum growth inhibition at 48 hours (one generation) | P. falciparum luciferase growth in erythrocytes, 48 h | Potency, µM (highest dose often 28.7 µM), for inactives: top-dose activity change, negative = inhibition, most hits filed as inhibitors | hit rate 5.9% among 310,000; note: potency is the fitted concentration of half-maximal effect; % is set by controls: 0 for no effect and ±100 for the full control effect
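Growth was read as firefly luciferase luminescence after a 48 h, 37 C, 5% CO2 exposure of compounds to reporter-bearing P. falciparum cultures (0.1% parasitemia, 2% hematocrit final) in Albumax-supplemented RPMI 1640.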
CHX counter = counter-screen for Shiga toxin inhibitors: cycloheximide protein synthesis inhibition | cell reporter, cycloheximide protein synthesis inhibition counterscreen | max response, % | hit rate 12% among 300,000 | AID 2314; in the data active = max response mostly above about 13%, no sharp cut-off; inactive = mostly below about 14%; note: read at 38.3 µM for the half of the compounds with a filed dose; 0% is about no effect
HCV inh = blocks hepatitis C virus | Huh7.5.1 HCVcc-Cre infection, luciferase reporter, 44 h | Potency, µM (top dose mostly 41.8 µM), without a hit: top-dose activity change, negative = inhibition, most hits filed as inhibitors | hit rate 3.4% among 340,000 | AID 651820; note: potency is the fitted concentration of half-maximal effect; % is set by controls: 0 for no effect and ±100 for the full control effect
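HCVcc-Cre virus at an moi near 0.5 was added right after compound to cells cultured 4 h from seeding (1,000 cells/well). Luciferase activity was determined 44 h later, 15 min after substrate addition at RT.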
AMA1-RON2 inh = AMA1-RON2 (P. falciparum) interaction inhibition. AlphaScreen AMA1-biotinylated RON2 peptide binding. Potency, µM (doses to about 58.2 µM), for the others: at the top dose activity change, negative = inhibition, hits mostly inhibitors. hit rate 0.2% among 360,000;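 note: potency is the fitted concentration of half-maximal effect; 0% = vehicle wells and -100% = peptide control; nearly all actives have a fitted effect of over 45% in size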
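AMA1 (3D7) with his tag at 25 nM final met compounds first, then biotinylated RON2 peptide at 25 nM; detection used donor plus acceptor beads, 10 µg/mL apiece, read by AlphaScreen after 30 min at room temperature.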
Pf growth 96h = inhibits malaria parasite growth, 96 h | AID 504834 | hit rate 6.9% among 320,000 | P. falciparum luciferase reporter growth, 96 h | Potency, µM (doses to about 28.7 µM), for the others: at the highest dose activity change, negative = inhibition, hits mostly inhibitors; note: potency is the fitted concentration of half-maximal effect; % is set by controls: 0 for no effect and ±100 for the full control effect
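P. falciparum expressing integrated firefly luciferase, in erythrocytes at 2% hematocrit, 0.05% parasitemia, incubated with compounds 96 h at 37 C, 5% CO2. Growth inhibition read as loss of luminescence; two-generation exposure targets delayed-death apicoplast inhibitors.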
Numbers without * were called inactive; i = inactive; ? = inconclusive; / = not tested or not shown; [ ] = another dose, or the depositor's remark. Sampled rows, rich in hits. Any-hit rate of the full collection: about 21%. Unless noted, calls come from the whole dose curve; as a rule, active = well fitted curve in the direction sought with a large enough effect; inconclusive = small, poorly fitted or top-dose-only effect, or another doubt; inactive = no such curve, though single readings can be large; an effect the other way counts as inactive or inconclusive.

SMILES | Shiga toxin inh | Pf growth 48h | CHX counter | HCV inh | AMA1-RON2 inh | Pf growth 96h
O=C1NC(=Nc2ccccc2)S/C1=C/c1cccs1 | 69.4* | 167.0% | 40.7* | 10.4% | -6.2% | 31.0%
Cc1[nH][nH]c(=O)c1N=Nc1ccc(Br)c(Cl)c1 | / | / | / | -2.6% | 0.5% | /
CCOC(=O)c1sc(NC(=O)Nc2ccc(Cl)cc2)cc1C | 67.2* | 4.15µM* | 46.4* | ? | -6.2% | ?
Clc1ccc(-c2csc(N/N=C\c3cccnc3)n2)cc1 | 11.4 | ? | 28.0* | -17.9% | 4.5% | 36.7%
O=C(O)COCCN1CCN(C(c2ccccc2)c2ccc(Cl)cc2)CC1 (stereo not given) | 4.4 | 6.3% | -6.2 | -0.3% | -0.2% | /
CSCCC(NS(=O)(=O)c1ccccc1)C(=O)OCc1cc(=O)oc2cc(O)ccc12 (stereo not given) | / | 35.2% | / | -14.5% | -15.8% | ?
Cc1ccc(F)cc1-c1cc2nc(NCCCN(C)C)n(C)c(=O)c2s1 | / | / | / | / | -2.1% | /
O=C(CN1C(=O)c2ccccc2C1=O)OCC(=O)c1ccccc1 | / | 1.5% | / | 9.1% | 0.3% | ?
CCc1nc(N)nc(N)c1-c1ccc(Cl)cc1 | -10.2 | 0.0828µM* | -3.7 | ? | 0.0% | 4.26µM*
COC(=O)[C@@H](C)NC(=O)c1ccc2oc(CCc3ccccc3)nc2c1 | 30.7* | 41.1% | 50.8* | -4.0% | 0.0% | -21.9%
CC(C)c1ccc(NC(=O)Nc2nnc([C@@H]3C[C@H](O)[C@@H](CO)O3)s2)cc1 | / | / | / | / | -8.5% | /
COc1cccc(C(=O)Nc2cc(C)on2)c1OC | 75.9* | 186.0% | 49.4* | -1.4% | 9.1% | 67.6%
COc1ccccc1C(CNC(=O)c1ccc(-c2ccccc2Cl)o1)N1CCCC1 (stereo not given) | / | 14.7µM* | / | ? | -28.3% | 10.4µM*
CC(C)C(c1nnnn1C1CCCCC1)N1CCc2ccccc2C1 (stereo not given) | 27.5 | 14.7µM* | -2.0 | -14.7% | -0.3% | 7.9%[5.75 µM]
Cc1cc(NC(=O)COC(=O)c2c(C)nn(Cc3ccccc3Cl)c2Cl)no1 | -9.7 | -7.4% | 0.6 | ? | 4.9% | 35.3%
CC(C)(C)c1ccc(CN2CCN([C@H](c3ccccc3)c3ccc(Cl)cc3)CC2)cc1 | / | 16.9µM* | / | / | / | 7.57µM*
CCCn1cc2c(c1-c1ccc(C)cc1)c(=O)n(C)c(=O)n2C | -4.5 | -4.8% | -1.7 | -23.2% | -3.6% | 3.0%
CCCCNC(=S)NNc1c(Cl)cc(Cl)cc1Cl | 2.6 | -2.1% | -0.6 | 0.9% | -7.7% | 8.28µM*
Cc1ccccc1-n1c(CNc2ccccc2)nc2ccccc2c1=O | / | / | / | -13.1% | 0.0% | /
CC(C)(C)c1cc(C(=O)NN)n(Cc2ccc(F)cc2)n1 | 8.5 | ? | -4.1 | ? | 42.5% | ?
Cc1noc(C)c1-c1nnc(-c2ccc(OC(F)(F)F)cc2)o1 | -9.7 | 50.7% | -0.8 | 7.8% | -0.4% | 96.1%
CCN(C(=O)COC(=O)c1cc(S(=O)(=O)N(C)C)ccc1Cl)C1CCS(=O)(=O)C1 (stereo not given) | / | 11.0% | / | 18.8% | -0.5% | -15.7%
CC(=O)Nc1ccc(C(=O)COC(=O)C2CC2C)c(F)c1 (stereo not given) | / | -23.3% | / | 12.6µM* | 6.0% | 31.2%
CN(C)/N=C/C=C1\CCC/C(=C/c2cccs2)C1=O | 82.0* | 182.8% | 60.9* | 5.2% | -5.1% | 176.1%
Cc1ccc2c(c1)-n1c(nc3ccccc3c1=O)C(Cc1ccccc1)NC2=O (stereo not given) | / | / | / | 0.2% | / | /
SMILES | Shiga toxin inh | Pf growth 48h | CHX counter | HCV inh | AMA1-RON2 inh | Pf growth 96h
Cc1cn(CCOc2ccc(Cl)cc2)c(=O)[nH]c1=O | 6.7 | -5.1% | -5.2 | -0.3% | 0.7% | 6.5%
Cc1ccsc1C(=O)C1CCCN(Cc2cnn(C)c2)C1 (stereo not given) | 0.7 | -0.7% | -1.9 | 7.9% | -2.1% | ?
CCOC(=O)Cn1c(CN2CCN(C(c3ccccc3)c3ccccc3)CC2)nc2c1c(=O)n(C)c(=O)n2C | 12.1 | 4.15µM* | -2.1 | ? | -8.9% | 1.85µM*
O=C(Nc1ccc(Br)cc1F)c1cccnc1 | 86.1* | 82.5% | 15.3 | ? | -6.1% | 102.3%
O=S(=O)(CS(=O)(=O)c1ccccc1)c1ccccc1 | / | / | / | 10.0% | -8.3% | /
O=C(NCC(c1cccs1)N1CCOCC1)c1cn(-c2ccccc2)nc1-c1ccc(F)cc1 (stereo not given) | / | ? | / | ? | 0.3% | ?
FC(F)(F)c1nnc2c(Sc3ccccc3)nc3ccccc3n12 | -26.1 | -18.1% | 28.2* | ? | 37.1% | -14.0%
COc1ccc(N(CC(=O)Nc2ccc(F)c(Cl)c2)S(=O)(=O)c2c(C)noc2C)cc1 | 4.4 | ? | -1.4 | 15.1% | 4.5% | ?
COc1cc2nc(CN3CCN(S(=O)(=O)c4ccc(C)c(C)c4)CC3)[nH]c(=O)c2cc1OC | -13.2 | 9.28µM* | -1.6 | 8.1% | 2.8% | ?
CC(NCCC1(C(C)C)CCOC(C)(C)C1)c1cccs1 (stereo not given) | 27.3 | 24.3% | 8.8* | 12.2% | -3.5% | ?
Cn1cccc1C(=O)OCC(=O)N1CCN(c2ccccc2)CC1 | / | / | / | 0.9% | -6.3% | /
C=CCc1c(C)nc(-c2ccccc2)nc1Nc1ccccc1O | 9.4 | 5.22µM* | -2.0 | ? | 2.0% | ?
O=C(NC1CCCCC1)C1CCN(C(=O)NCc2ccccc2)CC1 | 8.8 | -13.2% | -1.6 | 6.7% | -0.7% | /
O=C(N/N=C/c1ccc([N+](=O)[O-])cc1)c1ccc2nc[nH]c2c1 | 20.3 | ? | 2.2 | -9.2% | 13.0% | ?
Cc1cccc(Oc2ccccc2NC(=O)C2=COCCO2)c1 | / | ? | / | -2.0% | 6.2% | -27.8%
O=C(Nn1cnnc1)c1ccccc1Cl | -19.0 | 2.7% | -3.3 | 8.5% | -10.1% | 8.28µM*
O=S(=O)(O)c1ccc2c(c1)-c1nc-2nc2[nH]c(nc3nc(nc4[nH]c(n1)c1ccc(S(=O)(=O)O)cc41)-c1ccc(S(=O)(=O)O)cc1-3)c1ccc(S(=O)(=O)O)cc21 | -6.3 | / | -12.9 | / | / | /
CCOc1ccccc1NC(=O)CN(c1ccc(C)cc1)S(=O)(=O)c1c(C)noc1C | 10.4 | 4.15µM* | 2.9 | ? | -16.5% | 91.3%
COc1cccc(CNc2nnnn2C)c1OC | -2.5 | 9.0% | -2.1 | 8.8% | -6.5% | 79.5%
C[C@H]1CCC/C=C/C2C[C@H](O)CC2[C@H](O)/C=C/C(=O)O1 (stereo not given in full) | 1.9 | 2.94µM* | -6.3 | ? | 11.5% | 2.08µM*
COc1cc(C(=O)NCc2ccc3c(c2)OCO3)c([N+](=O)[O-])cc1OC | -10.4 | 3.3% | -1.9 | 8.1% | -2.3% | ?
CN(C)c1ccc(C(=C2C=CC(=[N+](C)C)C=C2)c2ccc(N(C)C)cc2)cc1 | / | 0.301µM* | / | / | / | 0.19µM*
